The values that follow come from ChEMBL document CHEMBL3433997, “St. Jude Leishmania screening dataset” (2016).

What all share (type): functional
Assay [1] has as its target Solute carrier family 2, facilitated glucose transporter member 1 (Homo sapiens) (UniProt P11166). Description: ST_JUDE_LEISH: Cytotoxicity at 2uM final concentration against transgenic Leishmania Mexicana promastigotes LmGLUT1 that are glucose transport deficient and complemented with the human glucose transporter GLUT1. Activity is measured by DNA content using SYBR green in vitro.

Assay [2] has as its target Hexose transporter 1 (Plasmodium falciparum) (UniProt O97467). The assay is described as follows: ST_JUDE_LEISH: Cytotoxicity at 2uM final concentration against transgenic Leishmania Mexicana promastigotes LmPfHT that are glucose transport deficient and complemented with the Plasmodium falciparum hexose transporter. Activity is measured by DNA content using SYBR green in vitro.

In assay [3] the target is Glucose transporter (Leishmania mexicana) (UniProt O61059). The assay is described as follows: ST_JUDE_LEISH: Cytotoxicity at 2uM final concentration against transgenic Leishmania Mexicana promastigotes LmGT2 that are glucose transport deficient and complemented with the L. Mexicana glucose transporter 2. Activity is measured by DNA content using SYBR green in vitro.

The structures appear in SMILES notation.

Chain of Solute carrier family 2, facilitated glucose transporter member 1 (Homo sapiens) (P11166 whole entry): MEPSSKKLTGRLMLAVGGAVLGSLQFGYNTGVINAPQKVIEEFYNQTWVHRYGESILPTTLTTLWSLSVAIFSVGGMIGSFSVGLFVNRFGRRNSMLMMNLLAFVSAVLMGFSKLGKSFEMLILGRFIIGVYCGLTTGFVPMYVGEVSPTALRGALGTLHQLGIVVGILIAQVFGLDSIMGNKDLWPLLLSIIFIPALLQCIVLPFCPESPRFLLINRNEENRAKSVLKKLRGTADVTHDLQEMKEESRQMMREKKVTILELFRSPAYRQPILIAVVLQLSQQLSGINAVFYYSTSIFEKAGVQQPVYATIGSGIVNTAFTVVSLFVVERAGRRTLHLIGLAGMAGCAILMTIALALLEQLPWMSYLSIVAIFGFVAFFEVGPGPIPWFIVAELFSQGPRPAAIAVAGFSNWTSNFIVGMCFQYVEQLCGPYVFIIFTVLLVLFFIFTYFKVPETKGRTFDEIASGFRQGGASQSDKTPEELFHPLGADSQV

As usually defined, the inhibition is the drop in the measured response relative to a control, in per cent. On to `CCOc1ccccc1C1CCN(CCCCNC(=O)c2ccc(NC(=O)c3ccc(Cl)cc3)cc2)CC1`, for which the inhibition came out at 10.6% in assay [1], 7.51% in assay [2] and 10.8% in assay [3].

As for `Cc1cc(Nc2cccc(C(F)(F)F)c2)nc(N)n1`, the inhibition is 0.43% in assay [1], 0.91% in assay [2] and 1.19% in assay [3].

For the compound `COc1cccc(Nc2nc(Nc3cccc(C#N)c3)cc(-c3ccncc3)n2)c1`, the inhibition in assay [1] was determined as 3.83%; in assay [2], 4.95%; in assay [3] it was 1.57%.

For the compound `Cc1cc(-c2cc(-c3ccc(OCCN(C)C)cc3)[nH]c2-c2ccc3c(c2)CCC3=NO)ccn1`, the inhibition in assay [1] is 4.92%; in assay [2], 3.52%; in assay [3], 2.39%.

For the compound `CNCc1ccc(-c2ccc3ccnc(N)c3c2)cc1`, the inhibition is 2.47% in assay [1], 5.56% in assay [2] and 3.23% in assay [3].

Turning to `O=C(NCCN1CCOCC1)c1ccc(O)c(-c2cccc(C(F)(F)F)c2)c1`, the inhibition in assay [1] was found to be 0.48%; in assay [2], 1.53%; in assay [3], 2.43%.

As for `O=C(Nc1ccc(-c2ccccc2)cc1)Nc1cccc(Cn2ncc(N3CCNCC3)c(Cl)c2=O)c1`, the inhibition was -0.79% in assay [1], 1.65% in assay [2] and 6.76% in assay [3].

For `O=C(/C=C/c1ccc(Cl)c(Cl)c1)NCCCCCCN1CCN(C(=O)Nc2cccc(Cl)c2)CC1`, the inhibition came out at 0.57% in assay [1], 1.97% in assay [2] and 3.02% in assay [3].

With `COCCN1CCN(Cc2cccc(-c3ccc(-c4nc5ccccc5[nH]4)cc3)c2)CC1`, the figures for the inhibition in assay [1], in assay [2] and in assay [3] were 0.45%, -3.13% and -1.36%, respectively.

For `C=CCn1c(SCC(=O)Nc2cc(Cl)ccc2Cl)nc2sc(C)cc2c1=O`, the results for the inhibition in assay [1], in assay [2] and in assay [3] were 1.86%, 0.95% and 0.76%, respectively.

As to `COc1cc(NC(=O)c2cccs2)c(OC)cc1NC(=O)Nc1cccc(Cl)c1`, the inhibition in assay [1] came out at 3.28%; in assay [2], 3.25%; in assay [3] it was 2.28%.

`O=C(N[C@@H](Cc1ccccc1)C(=O)NCc1cccc(C(F)(F)F)c1)c1ccc(O)c(-c2ccc(Cl)c(Cl)c2)c1`: the inhibition in assay [1] was 3.7%; in assay [2] it was 0.97%; in assay [3], -2.02%.

For `CN(Cc1cccc(C#N)c1)C1CCN(c2cc(NC(=O)c3cccc(F)c3)ccn2)CC1`, the figures for the inhibition in assay [1], in assay [2] and in assay [3] were 3.81%, 5.32% and 4.33%, respectively.

For the compound `NC(=O)C1CCN(Cc2ccc(-c3ccc(-c4nc5cc(C(F)(F)F)ccc5[nH]4)cc3)cc2)CC1`, the inhibition is 4.65% in assay [1], 2.32% in assay [2] and 3.93% in assay [3].

For the compound `Cc1cccc2nc(-c3ccc(-c4cccc(CN5CCC(N)C5)c4)s3)[nH]c12` (configuration not stated), the inhibition in assay [1] was 9.02%; in assay [2], 8.9%; in assay [3], 8.23%.

As for `CCOc1ncccc1CN1CCC(N2CCc3cc(NC(=O)c4cc(C)on4)ccc32)C1` (configuration not stated), the inhibition in assay [1] is -0.44%; in assay [2], 0.36%; in assay [3], -0.18%.

Turning to `O=C(C=Cc1ccc(F)cc1)N1CCN(S(=O)(=O)c2ccc(Cl)cc2)CC1`, the inhibition in assay [1] is 0.4%; in assay [2] it was -1.62%; in assay [3], 4.67%.

Turning to `COc1cc2nc(NCCn3cccn3)nc(NCCc3ccccc3)c2cc1OC`, the figures for the inhibition in assay [1], in assay [2] and in assay [3] were 7.22%, 3.02% and 6.96%, respectively.

Regarding `Clc1ccc2nc(-c3cccnc3)[nH]c2c1`, the inhibition in assay [1] amounted to 6.05%; in assay [2], 8.47%; in assay [3], 6.56%.

With `COc1ccc(CNC2CCN(C)CC2)cc1-c1ccc(S(=O)(=O)NCc2ccccc2)c(F)c1`, the inhibition was -0.66% in assay [1], -0.53% in assay [2] and -1.2% in assay [3].

For the compound `O=C(NC1CC1)c1ccc(N2CCCC(COc3ccccc3F)C2)nc1` (configuration not stated), the inhibition in assay [1] amounted to 2.73%; in assay [2], 1.75%; in assay [3] it was 2.62%.

Take `O=S(=O)(NCCN1CCCC1)c1ccc(-c2ccc(CNCc3ccsc3)cc2)cc1F`: the values for the inhibition in assay [1], in assay [2] and in assay [3] were 8.07%, 1.33% and -0.2%, respectively.

As for `O=C(NCc1cccc(C(F)(F)F)c1)c1ccc(CNC(=O)c2ccc(O)c(-c3ccc(Cl)c(Cl)c3)c2)cc1`, the values for the inhibition in assay [1], in assay [2] and in assay [3] were 5.02%, 2.57% and 3.47%, respectively.

`COc1c(C2CCN(CCCCNC(=O)c3ccc(-c4ccc(Cl)cc4)c(OCCN(C)C)c3)CC2)ccc2c1CCCC2`: the inhibition in assay [1] came to 9.22%; in assay [2] it was 14.4%; in assay [3], 18.8%.

Consider `CCCN(Cc1ccc(OCC)cc1)Cc1cc(=O)c2cc(Cl)ccc2[nH]1`, for which the inhibition was found to be 8.02% in assay [1], 8% in assay [2] and 7.1% in assay [3].

As to `Cc1cccc(OC2CCN(c3ncc(C(=O)NCCCN4CCCC4=O)cc3Cl)CC2)c1`, the figures for the inhibition in assay [1], in assay [2] and in assay [3] were 0.59%, 2.47% and 0.99%, respectively.

`O=C(NCc1cccc2ccccc12)C1CCCN(C(=O)c2ccc(O)c(-c3ccc(Cl)c(Cl)c3)c2)C1` (configuration not stated): the results for the inhibition in assay [1], in assay [2] and in assay [3] were 1.68%, 1.11% and 1.88%, respectively.

In the case of `Cc1cccc(CNc2nc(C)cc(N[C@@H](Cc3ccccc3)C(=O)NCCc3ccccc3)n2)c1`, the inhibition was determined as 3.88% in assay [1], 3.72% in assay [2] and 0.77% in assay [3].

`O=C(Nc1ccc(-c2ccc(CN3CCNCC3)cc2)cc1)c1cccc(Cl)c1`: the inhibition in assay [1] came out at 107%; in assay [2] it was 104%; in assay [3], 104%.

`O=C(/C=C/c1ccc(Cl)c(Cl)c1)NCCCCCN1CCN(C(=O)Nc2ccc(C(F)(F)F)cc2)CC1`: the inhibition in assay [1] is 2%; in assay [2], 1.98%; in assay [3], 0.71%.

Consider `CCOC(=O)c1ccc(NC(=O)N(Cc2ccc(-c3ccc(CN4CCNCC4)cc3)cc2)C2CCN(Cc3ccccc3)CC2)cc1`, for which the results for the inhibition in assay [1], in assay [2] and in assay [3] were 3.61%, 2.86% and -1.08%, respectively.

Regarding `COc1cc(Cc2cnc(N)nc2N)cc(OC)c1OCCCCCN1C(=O)c2ccccc2C1=O`, the inhibition in assay [1] is 3.29%; in assay [2], -0.4%; in assay [3], 0.36%.

`N=C(N)Nc1ccc(OCCCCCOc2ccc(NC(=N)N)c(Cl)c2)cc1Cl`: the inhibition was -0.79% in assay [1], -1.31% in assay [2] and -2.62% in assay [3].

For `COc1cccc(-c2cc(C(=O)NC3CCC(N4CCC(c5ccccc5C)CC4)CC3)[nH]n2)c1` (configuration not stated), the inhibition stood at 6.55% in assay [1], 14.6% in assay [2] and 5.13% in assay [3].

As to `Nc1ccc(-c2csc(Nc3ccncc3)n2)cc1`, the inhibition is 2.7% in assay [1], 1.93% in assay [2] and 2.21% in assay [3].

Turning to `COc1ccc2c(NN=Cc3cccnc3)ccnc2c1`, the inhibition in assay [1] is 0.4%; in assay [2] it was 2.02%; in assay [3] it was -0.33%.

Turning to `CN(CCNCc1ccc(-c2cccc(-c3nc4ccccc4[nH]3)c2)cc1)S(C)(=O)=O`, the inhibition in assay [1] is 0.68%; in assay [2], 0.26%; in assay [3], 1.73%.

Take `Oc1ccccc1-c1nc2cccnc2n1CCc1cccc(C(F)(F)F)c1`: the inhibition in assay [1] is 4.81%; in assay [2] it was 3.7%; in assay [3] it was 5.31%.

Consider `CCCN(Cc1nnc(-c2ccco2)o1)C(=O)C1CCN(c2ncc(C(F)(F)F)cc2Cl)CC1`, for which the inhibition in assay [1] was found to be 11.4%; in assay [2], 10.2%; in assay [3] it was 10.8%.

Consider `Cc1cccc2nc(-c3ccc(-c4cccc(CNCCc5ccncc5)c4)s3)[nH]c12`, for which the inhibition in assay [1] stood at 3.13%; in assay [2] it was 1.49%; in assay [3], 2.73%.

Take `CC[C@H](C)[C@H](NC(=O)[C@H](CC1CCCCC1)[C@H](CC)N(O)C=O)C(=O)Nc1ccccn1`: the figures for the inhibition in assay [1], in assay [2] and in assay [3] were 8.41%, 8.39% and 8.25%, respectively.

On to `O=S(=O)(Nc1cccc(CCN2CCC(N3CCCCC3)CC2)c1)c1cccc(C(F)(F)F)c1`, for which the inhibition in assay [1] stood at 0.17%; in assay [2] it was 3.24%; in assay [3], 0.82%.

Regarding `Cn1ccnc1CCC(=O)Nc1ccc(Cl)cc1C(=O)Nc1ccc(Cl)cc1`, the inhibition in assay [1] worked out at 2.75%; in assay [2], 1.39%; in assay [3], 2.79%.

Turning to `O=C(c1ccc(F)c(F)c1)N1CCOC(CCN2CCC(c3ccccc3)CC2)(c2ccc(Cl)c(Cl)c2)C1` (configuration not stated), the inhibition in assay [1] stood at 4.15%; in assay [2], 2.12%; in assay [3], 3.63%.

In the case of `Oc1cccc(-c2cnc3ccc(NCc4ccc(F)cc4)nn23)c1`, the inhibition was -3.17% in assay [1], 0.63% in assay [2] and -1.63% in assay [3].

Consider `CC1(CCc2ccccc2)N=C(N)N(Cc2ccccc2)C(=O)C1c1ccc(Cl)c(Cl)c1` (configuration not stated), for which the inhibition in assay [1] is 3.32%; in assay [2] it was 2.08%; in assay [3], 0.94%.

As for `CC(=O)Nc1ccc2[nH]cc(C3CCN(CC4CCN(C(=O)/C=C/c5ccc(Cl)c(Cl)c5)CC4)CC3)c2n1`, the inhibition in assay [1] is 3.09%; in assay [2] it was 0.87%; in assay [3], -1.1%.

In the case of `Cc1ccc(/C=C/C(=O)NCCCCCN2CCN(C(=O)Nc3ccc(Cl)c(C(F)(F)F)c3)CC2)cc1`, the inhibition in assay [1] is 4.47%; in assay [2] it was -0.2%; in assay [3], 0.88%.

For the compound `CCC(C)NCCC(c1ccccc1)c1ccccc1O` (configuration not stated), the inhibition in assay [1] is 5.11%; in assay [2] it was 4.69%; in assay [3] it was 4.41%.
